# Test results as given in PubChem BioAssay (Tox21).
# Several values for one entry are separate records, joined by “and”; a condition that tells them apart may be missing. Equal entries are not always repeated. Inconclusive results are not listed. Entries that show only a call come without a potency. A structure can be active in one record and inactive in another. Activity calls are given as the source filed them. Calls come from the whole dose curve; as a rule, active = well fitted cell-killing curve with a large enough effect in the repeat runs; inconclusive = weak or mixed curves; inactive = no such curve, though single readings can be large or run the other way.
# Test: qHTS assay to identify small molecule antagonists of the androgen receptor (AR) signaling pathway - cell viability counter screen (AID 743033; note: nearly all actives have a fitted effect of over 45% in size)
# Conditions: AR-bla HEK293 viability, CellTiter-Glo luminescence, 16 h; series mostly up to 58.5 µM
# From the text: National Center for Advancing Translational Sciences [NCATS]
# NIH Chemical Genomics Center [NCGC]
# U.S. Environmental Protection Agency [EPA]
# National Institutes of Environmental Health Sciences [NIEHS]
# National Toxicology Program [NTP]
# U.S. Food and Drug Administration [FDA]
# Androgen receptor (AR), a nuclear hormone receptor, plays a critical role in AR-dependent prostate cancer and other androgen related diseases. Endocrine disrupting chemicals (EDCs) and their interactions with steroid hormone receptors like AR may cause disruption of normal endocrine function as well as interfere with metabolic homeostasis, reproduction, developmental and behavioral functions. To identify the compounds that inhibit AR signaling, GeneBLAzer AR-UAS-bla-GripTite cell line (Invitrogen, Carlsbad, CA, USA) containing a beta-lactamase reporter gene under control of an Upstream Activator Sequence (UAS) stably integrated into HEK293 cells was used to screen the Tox21 10K compound library. The cytotoxicity of the Tox21 compound library against the AR-bla cell line was tested in parallel by measuring the cell viability using CellTiter-Glo assay in the same wells.
# Tox21 Assay Protocol Summary:
# AR-bla cells were dispensed at 2,000 cells/5 uL of assay medium per well into black wall/clear-bottom 1536-well plates using a Multidrop Combi (ThermoFisher Scientific, Waltham, MA) dispenser. After the assay plates were incubated at a 37C and 5% CO2 for 4 hr, 23 nL of compounds dissolved in DMSO, positive controls or DMSO only was transferred to the assay plate by a Pintool station (Kalypsys, San Diego, CA), followed by addition of 1 uL of agonist (R1881) in culture medium using a Bioraptr Flying Reagent Dispenser (FRD) workstation (Beckman Coulter, Indianapolis, IN, USA). The plates were incubated at a 37C and 5% CO2 for 16 h. After 1 uL of LiveBLAzerTM B/G FRET substrate was added using a Bioraptr FRD, the plates were incubated at room temperature for 2 h and fluorescence intensity was measured by an Envision plate reader (PerkinElmer, Shelton, CT). For cell viability readout that measures cytotoxicity, 4 ul/well of CellTiter-Glo reagent was added into the assay plates using a Bioraptr FRD. After 30 min incubation at room temperature, the luminescence intensity in the plates was measured using a ViewLux (PerkinElmer) plate reader.
# Potency is the fitted concentration of half-maximal effect.
row,SMILES,Potency
1,CC1=CC2C3CC(C=C3C)C2C1 (stereo not given),inactive
2,Clc1nc(Cl)c(Cl)c(Cl)c1Cl,inactive
3,CC(=O)Oc1ccccc1C(=O)Nc1ncc([N+](=O)[O-])s1,inactive and 7.06 µM (active)
4,CC1=CCC(C(C)(C)O)CC1 (stereo not given),inactive
5,Cc1cc2nc3c(=O)[nH]c(=O)nc-3n(C[C@H](O)[C@H](O)[C@H](O)CO)c2cc1C,inactive
6,CCC(C)CO (stereo not given),inactive
7,CN1C(C(=O)Nc2ccccn2)=C(O)c2ccccc2S1(=O)=O,inactive
8,CCC(C)OC(=O)c1ccc(O)cc1 (stereo not given),inactive
9,O=C(c1ccc(OCCN2CCCCC2)cc1)c1c(-c2ccc(O)cc2)sc2cc(O)ccc12,21.9 µM (active) and 38.9 µM (active)
10,NC=O,inactive
11,CC(CCC(=O)O)(c1ccc(O)cc1)c1ccc(O)cc1,inactive
12,CC(=O)C1(C)CC2=C(CCCC2(C)C)CC1C (stereo not given),inactive
13,COc1cccc2c1C(=O)c1c(O)c3c(c(O)c1C2=O)C[C@@](O)(C(=O)CO)C[C@@H]3O[C@H]1C[C@H](N)[C@H](O)[C@H](C)O1,inactive
14,O=C=Nc1ccc(Cc2ccc(N=C=O)cc2)cc1,inactive
15,COC(=O)CCC(=O)OC,inactive
16,COC(C)COC(C)COC(C)CO (stereo not given),inactive
17,Brc1cc(Oc2cc(Br)c(Br)c(Br)c2Br)c(Br)c(Br)c1Br,inactive
18,O=C(c1ccccc1)c1ccc(O)cc1O,inactive
19,Cc1cccc([N+](=O)[O-])c1C,inactive
20,CC(C)OC=O,inactive

row,SMILES,Potency
1,Nc1ccc(Cl)cc1Cl,inactive
2,OCCO,inactive
3,O=c1oc(=O)c2cc3c(=O)oc(=O)c3cc12,inactive
4,c1ccc2cc(Nc3ccc(Nc4ccc5ccccc5c4)cc3)ccc2c1,inactive
5,O=C(O)c1ccccc1Nc1cccc(C(F)(F)F)c1,inactive
6,CCCCNS(=O)(=O)c1ccccc1,inactive
7,O=S(=O)(O)c1ccc(O)cc1,inactive
8,Cc1cccc(C(=O)O)c1,inactive
9,Cc1ccc2c(n1)Oc1ccc(C(C)C(=O)OCC(=O)N(C)C)cc1C2 (stereo not given),inactive
10,O=C(OCc1ccccc1)c1ccccc1O,inactive
11,O=P(O)(O)O,inactive
12,COc1c(Cl)c(Cl)c(Cl)c(Cl)c1Cl,inactive
13,COC(=O)C1=C(C)NC(C)=C(C(=O)OCCN(C)Cc2ccccc2)C1c1cccc([N+](=O)[O-])c1 (stereo not given),48.7 µM (active)
14,CNCCCC12CCC(c3ccccc31)c1ccccc12,inactive and 43.6 µM (active)
15,Cc1[nH]c(=O)c(C#N)cc1-c1ccncc1,inactive
16,C#C[C@]1(O)CC[C@H]2[C@@H]3CCc4cc(OC)ccc4[C@H]3CC[C@@]21C,inactive
17,Nc1ccccc1N,inactive
18,CC(=O)CC/C=C(\C)CCC=C(C)C,inactive
19,O=[N+]([O-])c1ccc2c(c1)Cc1ccccc1-2,inactive
20,Nc1ncnc2nc[nH]c12,inactive
